Dicer processing: human Dicer pre-microRNA cleavage inhibition; Q9UPY3; cat-ELCCA pre-miR-21 Dicer processing, chemiluminescence; hits give high values; z-score at 25 µM; hit rate 6% among 47,000; AID 1347074; in the data active = z-score above about 3, passing the limit was not always enough;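 note: plate controls were vehicle for no effect and no enzyme for full effect; higher signal means more uncleaved substrate so more Dicer inhibition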
* hit, by the source's call. The sample as a whole holds a higher share of hits than the screen did.

SMILES | Dicer processing
Cc1c(C(=O)OC(C)C)sc2ncn(CC(=O)O)c(=O)c12 | 2
CCOc1ccc(C2c3c(oc4ccc(F)cc4c3=O)C(=O)N2CCOC)cc1 (stereo not drawn) | -0.28
CCCCSC1=C(C#N)C(=O)NCS1 | 5.7*
Cc1ccc(-c2csc3nnc(SCC(=O)Nc4nsc(-c5ccccc5)n4)n23)cc1 | 4.6*
Cc1cc2nc(SCCN3CCCCC3)[nH]c2cc1C | -0.68
N#C/C(=C\Nc1ncccn1)C(=O)c1cccs1 | 0.16
Cc1nn(-c2ccccc2)c2sc(C(=O)Oc3cccc4cccnc34)cc12 | 1.9
CCc1cc2c(=O)c(-c3nc4ccccc4s3)coc2cc1O | 0.96
COc1ccc(N2C(=O)C3C(c4ccccc4)OC4(C(=O)c5ccccc5C4=O)C3C2=O)cc1OC (stereo not drawn) | -0.1
Cc1onc(-c2c(Cl)cccc2Cl)c1C(=O)Oc1cccc2cccnc12 | 1.1
O=C(Nc1ccc(F)cc1F)C(=S)NCc1cccs1 | -0.05
CC(C)(C)c1ccc(NC(=O)Nc2ccc(C(F)(F)F)cn2)cc1 | -1.4
COC(=O)Cc1ccc(N2C(=O)c3cccnc3C2=O)cc1 | -2.3
Cc1ccc(C(=O)CSc2nnc(C(F)(F)F)n2C)cc1 | -1.8
CSc1nnc(-c2ccc(S(=O)(=O)Nc3ccccc3Cl)s2)n1C | -0.47
Cc1c(C)c(C)c(S(=O)(=O)Oc2ccc([N+](=O)[O-])cc2)c(C)c1C | 4.7*
C#CCC1(c2ccccc2)C(=O)c2ccccc2C1=O | 0.75
Cc1ccc(-c2nnc(-c3ccc(C)cc3)o2)cc1 | 5.1*
Clc1cccc(Nc2nc(-c3ccncc3)nc3ccccc23)c1 | 2.6
COc1ccc(Br)cc1[C@@H]1Nc2ccc(C(=O)O)cc2[C@@H]2C=CC[C@@H]21 | 1.1
Nc1ccccc1CC(c1c[nH]c2ccccc12)c1c[nH]c2ccccc12 | 4.8*
O=C(O)CCCC(=O)N1CCc2c([nH]c3ccccc23)C1C(F)(F)F (stereo not drawn) | -0.64
O=C(Nc1ccccc1Cl)C1CC(=O)n2ncnc2N1 (stereo not drawn) | -1.4
CCSc1nnc2c(n1)OC(c1ccc(C(=O)O)cc1)Nc1ccc(Br)cc1-2 (stereo not drawn) | -0.46
CC(O)C(Nc1ncnc2ccccc12)C(=O)O (stereo not drawn) | 0.03
SMILES | Dicer processing
O=C(O)c1cc2ccccc2c(-c2c(O)c(C(=O)O)cc3ccccc23)c1O | 4.1*
CC1(C)CC(=O)C=C(SCCS(=O)(=O)c2ccccc2)S1 | 1.9
O=C1C2C3c4ccccc4C(c4ccccc43)C2C(=O)N1c1ccc(F)cc1 (stereo not drawn) | -0.84
CCc1ccn2cc(Nc3ccccc3Cl)nc2c1 | -7.3
O=[N+]([O-])c1ccc(C2OCC3(CO)COC(c4ccc([N+](=O)[O-])cc4)N23)cc1 (stereo not drawn) | 0.06
Cc1ccc(S(=O)(=O)Nc2ccc3oc(=O)sc3c2)cc1 | 5*
Cc1ccc(CN(C)CCc2ccccn2)cc1 | 1.5
CCOc1ccc(C(=O)CC2(O)C(=O)Nc3ccccc32)cc1 (stereo not drawn) | 3.4*
Cc1ccc(C(O)(c2ccccc2)c2nc3ccccc3n2C)cc1 (stereo not drawn) | 1.8
c1ccc(-c2ccc(-c3nc(-c4ccccn4)no3)cc2)cc1 | 5.2*
NNC(=S)Nc1cccc(Cl)c1 | 2.9
O=C(O)CCC(=O)NCCNC(=O)C1CCCNC1=O (stereo not drawn) | -0.85
COc1ccc(N2C(=O)C3ON(c4ccccc4)C(c4cc(Br)ccc4O)C3C2=O)cc1 (stereo not drawn) | 2.5
Nc1nc2ccccc2n1CCOc1ccc(Br)cc1 | 2.5
CC(CO)(CO)NC(=S)Nc1ccc(F)cc1 | 5.8*
O=S(=O)(NCC1CN(Cc2ccccc2)CN(Cc2ccccc2)C1)c1ccc(Cl)cc1 | 1.3
O=C(Nc1ccc(O)cc1)c1cc2nc3c(c(C(F)(F)F)n2n1)CCc1ccccc1-3 | 3.2*
CCCCCCc1ccc(C(=O)O)cc1 | -1.4
Cc1nc(N=Nc2ccc(C(=O)O)cc2)c(COP(=O)(O)O)c(C=O)c1O | -1.7
CCOC(=O)c1cc(NC(=O)Nc2ccc(OCc3ccccc3)cc2)ccc1N1CCCCC1 | -0.52
CCOC(=O)COc1nc(C)cc(C)c1C#N | -1.6
COc1ccc(N2C(=O)C3ON(c4ccccc4)C(c4ccco4)C3C2=O)cc1 (stereo not drawn) | 0.58
S=c1cc(-c2ccc(Cl)cc2)ss1 | -0.19
O=C(CCCSc1nc(-c2ccco2)cc(C(F)(F)F)n1)NCc1ccco1 | 2
Cc1ccccc1C1Sc2ccccc2N=C2c3ccccc3SCC21 (stereo not drawn) | 0.41
SMILES | Dicer processing
O=C(c1cccs1)c1cn(CCOc2ccc(F)cc2)c2ccccc12 | 3.5*
CN(C)c1ccc(C2CC(c3ccccc3)=NN2C(=O)CCCC(=O)O)cc1 (stereo not drawn) | 1.1
Cc1ccc(C2Nn3c(C)nnc3SC2C(=O)NCC2CCCO2)cc1 (stereo not drawn) | -0.76
O=C1NCCCCC1NS(=O)(=O)c1cccs1 (stereo not drawn) | -0.93
C=CCn1c(SCc2ccc(Cl)cc2)nc2sc3c(c2c1=N)CCCC3 | -1.7
O=C1CC(N2CCN(c3cccc(Cl)c3)CC2)C(=O)N1c1cccc(Br)c1 (stereo not drawn) | 1.4
Cn1c(=O)c2c(-c3ccc(F)cc3)cc(-c3cccc(F)c3)nc2n(C)c1=O | 2.2
O=C1CC(N2CCN(c3ccccc3)CC2)C=C1Nc1ccccc1 (stereo not drawn) | 4*
CN1CCOC(c2ccccc2)c2ccccc2C1 (stereo not drawn) | 0.53
O=S(=O)(NC12CC3CC(CC(C3)C1)C2)c1ccc(NC(=S)Nc2ccccc2C(F)(F)F)cc1 | -1.1
C=CCN1C(=O)C2(/C(=C(/O)c3ccccc3)C(=O)C(=O)N2CCN2CCOCC2)c2ccccc21 (stereo not drawn) | 1.5
Cn1nc(-c2ccc(Cl)cc2)cc1NC(=O)Nc1ccc(OCc2ccccc2)cc1 | -0.67
COc1cccc(Oc2ccc(NC(=O)c3cc4cc(Br)ccc4o3)cn2)c1 | 3.1*
Nc1nc(-c2ccncc2)nc2c1cnn2-c1ccccc1 | -0.33
Cc1ccnc(Nc2nc(-c3ccc(O)c(O)c3)cs2)c1 | 3.9*
CCCSc1nc(=O)c2cccnc2n1-c1ccc(OC)cc1 | 11
O=C(O)/C=C\C(=O)NCCc1ccc(Cl)cc1 | 7.2
CCOC(=O)c1nnn(Cc2ccccc2)c1N | 1.7
COc1cc2c(cc1OC)C(Nc1nc(-c3ccccc3)cs1)=NC(C)(C)C2 | 0.46
O=C(Nc1ccc(Cl)cc1)Oc1ccc2ccccc2c1 | 0.54
CCOc1ccc2c(c1)C(C)=CC(C)(C)N2C(=O)Nc1ccc(F)cc1 | 0.91
COCCN1C(=O)c2oc3ccc(F)cc3c(=O)c2C1c1ccc(SC)cc1 (stereo not drawn) | -0.12
O=C(C1=NOC2(C(=O)c3ccccc3C2=O)C1c1ccccc1)c1cccs1 (stereo not drawn) | 2.7
OCC1(CO)CSC(Nc2ccc(I)cc2)=N1 | 0.72
Cc1ccc(Oc2coc3cc(O)ccc3c2=O)cc1 | 0.2
COc1ccccc1NC(=S)N1CC(C)(C)C1=O | -0.45
